The source of these data is PubChem BioAssay (NCATS).

Experiment [1] is described as follows: qHTS to identify inhibitors of the type 1 interferon - major histocompatibility complex class I in skeletal muscle: primary screen against the NCATS LOPAC collection (AID 1347405).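 Note: human myoblasts with HiBiT tag on endogenous HLA-B stimulated by IFN-beta; lytic HiBiT luminescence reporting HLA-B protein level.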 Note: potency is the fitted concentration of half-maximal effect. A digest of the protocol:
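HLA-B HiBiT myoblasts, IFN-b 4 ng/ml, dexamethasone-free medium; compounds 7-pt 1:4.3 titration, top 46 uM final; 24 h at 37 C; Nano-Glo HiBiT lytic reagent, 10 min RT, luminescence.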
For orientation: Quantitative high-throughput screening tests each substance at several concentrations.

Experiment [2] in a line: qHTS for inhibitors of adenylyl cyclases using a fission yeast platform: a pilot screen against the NCATS LOPAC library (AID 1347410). A digest of the protocol: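 GFP from fbp1-GFP reporter, read by Acumen laser cytometry, indicates AC inhibition in fission yeast expressing AC9, GNAS and PDE4D2. Cells grown 18 h in the dark at 30C with compounds, final up to 57 uM.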
Experiment [3] is described as follows: qHTS to identify inhibitors of the type 1 interferon - major histocompatibility complex class I in skeletal muscle: primary screen against the NCATS Mechanism Interrogation Plate v5.0 (MIPE) Libary (AID 1347411). Note: nearly all actives have a fitted effect of over 65% in size. A digest of the protocol:
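HLA-B HiBit myoblasts, dexamethasone-free medium + 4 ng/ml IFN-b, 24 h compound, 11-pt 1:3 from 46 uM final. Readout: Nano-Glo HiBiT lytic luminescence after 10 min lysis, RT.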

The nature of experiment [4]: Validation qHTS assay for inhibitors of Activation Induced Cytidine Deaminase (AID): UDG Counterscreen signal (AID 1347427). Note: potency is the fitted concentration of half-maximal effect. A digest of the protocol:
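Fluorescence at 560 nm excitation, 665 nm emission reports UDG signal after 250 mM NaOH (2x) addition and 30 min. Enzymes (AID 1 uM, UDG 2 U/mL, at 4/3x) preincubated 10 min with compound, then 4 h with 4x 250 nM DJC20/DJC23 substrate at room temperature.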

Experiment [5] has as its target Single-stranded DNA cytosine deaminase (Homo sapiens) (UniProt Q9GZX7). The experiment can be described thus: Validation qHTS assay for inhibitors of Activation Induced Cytidine Deaminase (AID): AID signal (AID 1347429). Note: potency is the fitted concentration of half-maximal effect. A digest of the protocol: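 AID+UDG coupled FRET deamination; cpds up to 114 uM final; DJC20/DJC23 substrate, 4 hr RT; NaOH stop, 30 min RT; read Ex 540/Em 590.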

Experiment [6] in a line: Primary qHTS for inhibitors of La Crosse Virus (LACV) - induced cell death in SH-SY5Y cells (AID 1508616).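 Note: top concentration of the series differs between compounds; higher means more rescue of cells from virus-induced death.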 A digest of the protocol: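 Cytopathicity rescue screen: compounds pinned onto SH-SY5Y cells, which are then infected with LACV (MOI 0.01) and held 6 days at 37C. Percent activity is scaled between infected DMSO control and uninfected DMSO control.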
A short description of experiment [7]: qHTS to identify inhibitors of the type 1 interferon - major histocompatibility complex class I in skeletal muscle: primary screen against the NCATS Pharmaceutical Collection (AID 1347407).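 Note: luminescence of HiBiT knocked into endogenous HLA-B as interferon-induced MHC class I level.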 A digest of the protocol: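 Compounds […] were added to CRISPR-engineered HLA-B-HiBiT C25cl48 human myoblasts with 4.0 ng/ml IFN-beta. After 24 hrs at 37 C, cells were lysed and HiBiT luminescence measured.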

Experiment [8] concerns the target Protein phosphatase 1D (Homo sapiens) (UniProt O15297). The experiment can be described thus: Rhodamine-PBP qHTS Assay for Modulators of WT P53-Induced Phosphatase 1 (WIP1) (AID 1347425). A digest of the protocol:
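WIP1 (5 nM final) was preincubated with compound for 1 hour at room temperature. It then dephosphorylated 10 uM VEPPL-pS-QETFS peptide in Tris-HCl pH 7.5 with 30 mM MgCl2. Released Pi was detected by 10 uM Rh-PBP fluorescence (ex 525/em 598 nm) read at 1-min intervals for 11 min, as delta f1 - f0.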

Experiment [9] has as its target Calcium and integrin-binding protein 1 (Homo sapiens) (UniProt Q99828). The experiment in a line: Validation qHTS for Identification of Calcium Integrin Binding protein 1 (CIB1) Competitor (AID 1508618). A digest of the protocol:
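Fluorescence polarization with 1 uM CIB1-GST and 100 nM FITC-alphaIIb peptide in HEPES pH 7.4, NaCl, 5 mM CaCl2, Tween20. Compounds at up to 114 uM final, preincubated with protein 15 min; read after 15 min more at RT.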

Experiment [10] has the same target. The experiment in a line: Primary qHTS for Identification of Calcium Integrin Binding Protein 1 (CIB1) Competitor (AID 1508620).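 Note: GST tagged CIB1 binding a fluorescein labelled alphaIIb integrin peptide tracer; top concentration of the series differs between compounds.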 A digest of the protocol:
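Fluorescence polarization competition: CIB1-GST (1 uM final) preincubated with compound 15 min at room temperature, then FITC-labeled alphaIIb peptide (100 nM final) added for another 15 min. Polarization read at Ex 480/Em 540.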

For experiment [11], the target named is Protein phosphatase 1D (Homo sapiens) (UniProt O15297). The experiment in a line: RapidFire Mass Spectrometry qHTS Assay for Modulators of WT P53-Induced Phosphatase 1 (WIP1) (AID 1347424).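 Note: amount of dephosphorylated VEPPL-S-QETFS peptide product formed by WIP1; series mostly up to about 63 µM.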 A digest of the protocol: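 Mass-spectrometric measurement of dephosphorylated peptide after a 5 min room-temperature reaction of 10 nM WIP1 with 2 uM phosphopeptide, following 1 h compound preincubation in 30 mM MgCl2 buffer.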

Each structure is given as a SMILES string. Inconclusive results are not listed. Calls of active or inactive are those of the source. Calls come from the whole dose curve; as a rule, active = well fitted curve in the direction sought with a large enough effect; inconclusive = small, poorly fitted or top-dose-only effect, or another doubt; inactive = no such curve, though single readings can be large; an effect the other way counts as inactive or inconclusive.

Sequence of Protein phosphatase 1D (Homo sapiens) (O15297 whole entry, looked up): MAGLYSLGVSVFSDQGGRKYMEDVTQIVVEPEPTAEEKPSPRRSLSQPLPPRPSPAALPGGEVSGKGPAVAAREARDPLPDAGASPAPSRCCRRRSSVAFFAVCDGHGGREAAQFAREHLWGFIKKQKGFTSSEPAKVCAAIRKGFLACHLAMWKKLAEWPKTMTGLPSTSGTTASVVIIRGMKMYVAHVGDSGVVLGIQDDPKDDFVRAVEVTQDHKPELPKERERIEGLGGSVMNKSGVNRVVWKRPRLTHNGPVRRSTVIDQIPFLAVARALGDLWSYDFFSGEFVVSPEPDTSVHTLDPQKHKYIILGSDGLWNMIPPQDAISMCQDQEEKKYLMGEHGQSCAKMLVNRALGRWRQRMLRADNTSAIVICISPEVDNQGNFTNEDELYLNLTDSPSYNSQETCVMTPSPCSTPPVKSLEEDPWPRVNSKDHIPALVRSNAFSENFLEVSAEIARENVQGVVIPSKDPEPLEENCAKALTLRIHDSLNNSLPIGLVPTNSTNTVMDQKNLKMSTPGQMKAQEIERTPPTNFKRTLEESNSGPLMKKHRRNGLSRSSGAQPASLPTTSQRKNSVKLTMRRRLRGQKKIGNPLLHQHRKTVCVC
Sequence of Single-stranded DNA cytosine deaminase (Homo sapiens) (Q9GZX7 whole entry, looked up): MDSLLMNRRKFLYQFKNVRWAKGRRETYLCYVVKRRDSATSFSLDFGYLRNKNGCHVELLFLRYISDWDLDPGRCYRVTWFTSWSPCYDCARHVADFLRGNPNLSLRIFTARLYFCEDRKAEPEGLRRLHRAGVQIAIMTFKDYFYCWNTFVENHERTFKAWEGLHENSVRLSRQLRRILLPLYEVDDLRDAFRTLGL
Sequence of Calcium and integrin-binding protein 1 (Homo sapiens) (Q99828 whole entry, looked up): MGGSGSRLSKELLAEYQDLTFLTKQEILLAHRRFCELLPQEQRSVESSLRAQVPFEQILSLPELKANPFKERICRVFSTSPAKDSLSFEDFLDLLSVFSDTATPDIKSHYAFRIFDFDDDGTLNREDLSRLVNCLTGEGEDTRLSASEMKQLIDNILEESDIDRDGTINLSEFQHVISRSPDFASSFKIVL

Turning to `COc1cc(SC)ccc1C(=O)N1CCC(Cc2ccccc2)CC1`, the Potency result in experiment [1], in experiment [3], in [4], in [5] and in experiment [6] was “inactive” in each case. In addition, the compound was called inactive in [2].

On to `CCC(CO)Nc1nc(NCc2ccccc2)c2ncn(C(C)C)c2n1` (stereo unspecified), for which, in [1], the Potency was 15.8 µM (active). Also, the outcome in experiment [2] was inactive.

Consider `COc1ccc(Br)cc1S(=O)(=O)NC(=O)/C=C/c1ccccc1Cc1ccc2ccccc2c1`, for which, in [1], the Potency result was “inactive”. In addition, the result in experiment [2] was inactive.

With `O=C(O)CCCC[C@@H]1CCSS1`, the Potency result in experiment [1], in [4], in [5] and in experiment [6] was “inactive” in each case. In addition, in [2], the compound was called inactive.

`CC(N)C(=O)OC(C)(C)Cc1ccc(Cl)cc1` (stereo unspecified): the Potency result in experiment [1], in experiment [7], in [4], in experiment [5], in [6] and in experiment [10] was “inactive” each time. Further, the result in [2], in [8] and in experiment [9] was inactive.

For `CC(C)NC[C@@H](O)c1ccc(O)c(O)c1`, the Potency result in experiment [1], in [4], in experiment [5] and in experiment [6] was “inactive” each time. For the same compound, in [2], the outcome was inactive.

`N[C@@H](CC(=O)O)C(=O)O`: the Potency entry in experiment [1], in [4], in [5] and in experiment [6] was “inactive” in each case. Also, the result in experiment [2] was inactive.

As to `O=C(O)CC1CCCc2ccccc2C1O` (stereo unspecified), the Potency entry in experiment [1], in experiment [4], in [5] and in [6] was “inactive” each time. In addition, the result in experiment [2] and in [9] was inactive.

For the compound `OCC1O[C@H]([S-])[C@H](O)[C@@H](O)[C@@H]1O.[Au+]` (stereo partly specified), the Potency in [1] was 17.8 µM (active); in [5], 12.6 µM (active). Besides, in experiment [2], the call was inactive. Further, the Potency entry in experiment [4] and in experiment [6] was “inactive” throughout.

As to `O=C1NCc2c1c1c3ccccc3[nH]c1c1[nH]c3ccccc3c21`, in experiment [1], the Potency was 7.94 µM (active). Further, in experiment [2], the compound was called inactive.

Turning to `NO`, the Potency entry in experiment [1], in experiment [5] and in [6] was “inactive” in each case. Besides, the compound was called inactive in [2]. Besides, in experiment [4], the Potency was 56.2 µM (active).

Regarding `CN1CC(=O)N/C1=N/C(=O)Nc1cccc(Cl)c1`, the Potency result in experiment [1], in [7], in experiment [11], in [4], in experiment [5] and in experiment [6] was “inactive” in each case. In [10], the Potency result is “inactive”. In addition, the compound was called inactive in [2], in experiment [8] and in [9].

For the compound `CN(C)CCC(c1ccc(Cl)cc1)c1ccccn1` (stereo unspecified), the Potency entry in experiment [1], in experiment [4] and in experiment [5] was “inactive” each time. In [2], the compound was classed as inactive.

On to `Brc1c(Br)c(Br)c2n[nH]nc2c1Br`, for which the Potency result in experiment [1], in experiment [4] and in experiment [5] was “inactive” throughout. Besides, the compound was classed as inactive in experiment [2].

For `CN(C)C(N)=NCCC[C@H](N)C(=O)O`, the Potency entry in experiment [1], in experiment [4], in experiment [5] and in experiment [6] was “inactive” in each case. Besides, the result in experiment [2] and in experiment [9] was inactive.

For `O=c1[nH]c2cc(C(F)(F)F)ccc2n1-c1cc(C(F)(F)F)ccc1O`, the Potency entry in [1], in experiment [4], in experiment [5] and in experiment [6] was “inactive” each time. The outcome in [2] was inactive.

In the case of `CN1C2CC(OC(=O)[C@H](CO)c3ccccc3)CC1C1OC12` (stereo partly specified), the Potency result in [1], in experiment [4], in experiment [5] and in [6] was “inactive” in each case. Further, the outcome in experiment [2] was inactive.
